Measured values from article PMC3218832.

Experiments:
Experiment in all cases: protein binding microarray; high values mean tight binding
Conditions in all cases: dsDNA, one strand shown
RELARELA (p65 homodimer) = RELARELA (p65 homodimer) (Homo sapiens, UniProt Q04206 1-307)
p50p50 homodimer = p50p50 homodimer (Homo sapiens, UniProt P19838 7-356)
p52p52 homodimer = molecular target: T1, p52p52 homodimer (Homo sapiens, UniProt Q00653 4-332)
T1 sequence: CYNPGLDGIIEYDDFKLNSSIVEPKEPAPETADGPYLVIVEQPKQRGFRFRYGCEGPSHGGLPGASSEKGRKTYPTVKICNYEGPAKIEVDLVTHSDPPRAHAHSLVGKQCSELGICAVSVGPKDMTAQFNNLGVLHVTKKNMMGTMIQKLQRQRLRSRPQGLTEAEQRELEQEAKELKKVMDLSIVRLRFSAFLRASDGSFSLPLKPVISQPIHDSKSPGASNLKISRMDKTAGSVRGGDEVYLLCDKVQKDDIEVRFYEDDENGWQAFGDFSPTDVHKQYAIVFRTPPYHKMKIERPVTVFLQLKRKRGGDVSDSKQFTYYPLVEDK

[1] = molecular target: RELA (p65) subunit of heterodimer;p50 subunit (Homo sapiens;Homo sapiens, UniProt Q04206;P19838 1-307;7-356)
RELA (p65) subunit of heterodimer;p50 subunit, sequence (Q04206 1-307, chain 1 of 2): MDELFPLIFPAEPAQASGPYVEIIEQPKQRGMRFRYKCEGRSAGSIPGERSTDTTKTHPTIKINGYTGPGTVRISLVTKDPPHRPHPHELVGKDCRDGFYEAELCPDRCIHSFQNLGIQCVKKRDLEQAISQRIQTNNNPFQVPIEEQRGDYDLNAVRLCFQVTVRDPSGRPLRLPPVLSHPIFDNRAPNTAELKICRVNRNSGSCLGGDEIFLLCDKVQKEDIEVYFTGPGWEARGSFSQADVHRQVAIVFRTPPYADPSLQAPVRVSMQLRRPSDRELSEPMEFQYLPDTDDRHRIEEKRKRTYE
RELA (p65) subunit of heterodimer;p50 subunit, sequence (P19838 7-356, chain 2 of 2): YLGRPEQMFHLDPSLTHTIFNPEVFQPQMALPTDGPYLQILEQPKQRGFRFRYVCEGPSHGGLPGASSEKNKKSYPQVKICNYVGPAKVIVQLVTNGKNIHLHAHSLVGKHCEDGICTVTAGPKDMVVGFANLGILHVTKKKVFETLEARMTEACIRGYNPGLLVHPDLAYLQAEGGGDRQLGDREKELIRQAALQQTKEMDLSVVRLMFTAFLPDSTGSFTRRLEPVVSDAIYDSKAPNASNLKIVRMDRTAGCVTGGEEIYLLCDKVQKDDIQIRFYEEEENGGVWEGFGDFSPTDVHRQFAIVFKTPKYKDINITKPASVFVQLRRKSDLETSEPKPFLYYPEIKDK

[2] = molecular target: RELA (p65) subunit of heterodimer;p52 subunit (Homo sapiens;Homo sapiens, UniProt Q04206;Q00653 1-307;4-332)
RELB subunit;p50 subunit = RELB subunit;p50 subunit (Homo sapiens;Homo sapiens, UniProt Q01201;P19838 120-401;7-356)
RELB subunit;p52 subunit = molecular target: T2, RELB subunit;p52 subunit (Homo sapiens;Homo sapiens, UniProt Q01201;Q00653 120-401;4-332)
T2 sequence 1: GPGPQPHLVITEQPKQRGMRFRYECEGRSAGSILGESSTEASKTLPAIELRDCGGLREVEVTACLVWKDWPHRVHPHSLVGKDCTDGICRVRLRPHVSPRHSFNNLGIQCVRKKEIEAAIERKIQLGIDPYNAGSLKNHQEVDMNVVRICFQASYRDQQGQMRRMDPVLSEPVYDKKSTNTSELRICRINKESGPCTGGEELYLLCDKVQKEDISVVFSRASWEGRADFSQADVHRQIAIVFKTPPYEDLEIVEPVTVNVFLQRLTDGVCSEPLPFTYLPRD
T2 sequence 2: T1 sequence

[3] = molecular target: C-Rel subunit;p50 subunit (Homo sapiens;Homo sapiens, UniProt Q04864;P19838 1-285;7-356)
[4] = molecular target: T3, C-Rel subunit;p52 subunit (Homo sapiens;Homo sapiens, UniProt Q04864;Q00653 1-285;4-332)
T3 sequence 1: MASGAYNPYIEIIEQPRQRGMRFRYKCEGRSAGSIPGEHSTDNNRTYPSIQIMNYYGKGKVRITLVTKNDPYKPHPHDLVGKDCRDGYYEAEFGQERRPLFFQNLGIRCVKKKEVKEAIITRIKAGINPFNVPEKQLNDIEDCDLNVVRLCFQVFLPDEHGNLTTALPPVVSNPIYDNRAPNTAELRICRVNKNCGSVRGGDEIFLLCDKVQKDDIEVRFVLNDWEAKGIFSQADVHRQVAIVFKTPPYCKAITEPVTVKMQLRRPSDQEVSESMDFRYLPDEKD
T3 sequence 2: T1 sequence

RELARELA (p65 homodimer), sequence (Q04206 1-307): as the sequence (Q04206 1-307, chain 1 of 2) above
p50p50 homodimer, sequence (P19838 7-356): as the sequence (P19838 7-356, chain 2 of 2) above

| Sequence | binding signal (RELARELA (p65 homodimer)) | binding signal (p50p50 homodimer) | binding signal (p52p52 homodimer) | binding signal [1] | binding signal [2] | binding signal (RELB subunit;p50 subunit) | binding signal (RELB subunit;p52 subunit) | binding signal [3] | binding signal [4] |
| --- | --- | --- | --- | --- | --- | --- | --- | --- | --- |
| GAGAGGACCCC | -0.845 z-score | -0.858 z-score | -0.455 z-score | -0.636 z-score | -0.537 z-score | -0.461 z-score | -0.392 z-score | -0.607 z-score | -0.571 z-score |
| AGAGAGGTCCT | 0.413 z-score | -1.58 z-score | -0.36 z-score | -0.866 z-score | -0.592 z-score | -0.624 z-score | -0.363 z-score | -1.31 z-score | -0.537 z-score |
| AGATTGACCCT | -0.149 z-score | -0.594 z-score | -0.42 z-score | -0.583 z-score | -0.704 z-score | -0.635 z-score | -0.605 z-score | -0.895 z-score | -0.787 z-score |
| CGATAGCTCCT | -0.609 z-score | -1.63 z-score | -0.796 z-score | -1.07 z-score | -1.04 z-score | -1.34 z-score | -1 z-score | -1.65 z-score | -1.09 z-score |
| GAGATAGTCCT | -0.228 z-score | -0.791 z-score | -0.575 z-score | -0.973 z-score | -0.809 z-score | -0.986 z-score | -0.865 z-score | -1.2 z-score | -0.764 z-score |
| AAGTACATCCC | 0.78 z-score | -0.756 z-score | -0.37 z-score | -0.432 z-score | -0.425 z-score | -0.551 z-score | -0.549 z-score | -0.042 z-score | -0.446 z-score |
